Test results reported in PubChem BioAssay (NCATS).
Where “and” joins values, the source holds several entries; their conditions need not be identical. Equal values may be shown once. Inconclusive results are not listed. A call without a number means that no potency is given here. The source holds several records for some structures; these can differ, active in one and inactive in another. Calls of active or inactive are those of the source. Calls come from the whole dose curve; as a rule, active = well fitted curve in the direction sought with a large enough effect; inconclusive = small, poorly fitted or top-dose-only effect, or another doubt; inactive = no such curve, though single readings can be large; an effect the other way counts as inactive or inconclusive.

Experiments:
[1] = biological target: Metallo-beta-lactamase type 2 (Klebsiella pneumoniae) (UniProt C7C422); assay: qHTS to identify inhibitors of the New Delhi Metallo-beta-lactamase (NDM): assay validation screen against the NCATS LOPAC Collection (AID 1794843); note: series mostly up to about 38 µM
Outline: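 Absorbance at 485 nm from nitrocefin turnover (50 uM solution added), read at plateau, gives the read-out. Compounds in DMSO were incubated first with 2 nM final NDM-1 in pH 7.0 HEPES buffer containing 1 uM ZnSO4 and 0.01% Tween20.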

[2] = biological target: Glutathione peroxidase 1 (Homo sapiens) (UniProt P07203); assay: Primary qHTS Assay for Inhibitors of Recombinant Selenoprotein Glutathione Peroxidase 1 (GPX1) (AID 1845191); note: nearly all actives have a fitted effect of over 65% in size; note: potency is the fitted concentration of half-maximal effect
Outline: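 GR-coupled assay: compounds preincubated 30 min at room temperature with GPX1, then reaction started with CHP; final 10 nM GPX1, 1 mM GSH, 0.5 mM CHP, 0.5 mM NADPH, 100 nM GR, 0.01% BSA, pH 7.5 Tris buffer. NADPH fluorescence (340/450 nm) read at 0 and 15 min.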

[3] = biological target: Phospholipid hydroperoxide glutathione peroxidase GPX4 (Homo sapiens) (UniProt P36969); assay: Primary qHTS Assay for Inhibitors of Recombinant Selenoprotein Glutathione Peroxidase 4 (GPX4) (AID 1845192); note: nearly all actives have a fitted effect of over 65% in size
Outline: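 GR-coupled assay: recombinant GPX4 preincubated 30 min with compound at room temperature; final 200 nM GPX4, 1 mM GSH, 0.5 mM cumene hydroperoxide, 0.5 mM NADPH, 100 nM GR, 0.01% BSA, pH 7.5 Tris. NADPH fluorescence (340/450 nm) read at 0 and 15 min.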

Chain of Metallo-beta-lactamase type 2 (Klebsiella pneumoniae) (C7C422 whole entry, looked up): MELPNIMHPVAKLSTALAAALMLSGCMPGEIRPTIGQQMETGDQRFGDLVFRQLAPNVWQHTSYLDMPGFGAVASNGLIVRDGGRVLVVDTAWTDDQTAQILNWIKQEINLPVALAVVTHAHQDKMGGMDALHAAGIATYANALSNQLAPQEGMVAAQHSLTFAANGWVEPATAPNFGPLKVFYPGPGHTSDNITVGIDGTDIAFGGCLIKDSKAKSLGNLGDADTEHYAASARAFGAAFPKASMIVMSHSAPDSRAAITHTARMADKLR
Chain of Glutathione peroxidase 1 (Homo sapiens) (P07203 whole entry, looked up): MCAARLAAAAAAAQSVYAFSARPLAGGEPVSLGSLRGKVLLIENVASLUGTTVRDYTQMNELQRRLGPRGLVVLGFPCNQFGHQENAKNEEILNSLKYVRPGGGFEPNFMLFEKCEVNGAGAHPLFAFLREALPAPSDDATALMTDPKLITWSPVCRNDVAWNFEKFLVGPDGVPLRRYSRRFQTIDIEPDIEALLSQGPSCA
Chain of Phospholipid hydroperoxide glutathione peroxidase GPX4 (Homo sapiens) (P36969 whole entry, looked up): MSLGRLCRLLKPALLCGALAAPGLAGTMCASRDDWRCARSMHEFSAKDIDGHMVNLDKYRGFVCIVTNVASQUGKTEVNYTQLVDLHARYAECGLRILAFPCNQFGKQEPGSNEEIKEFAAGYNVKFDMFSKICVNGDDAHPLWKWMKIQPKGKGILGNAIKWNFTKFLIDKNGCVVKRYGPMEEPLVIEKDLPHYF

Compound | outcome [1] | Potency [2] | Potency [3]
C[C@]12CC[C@@H]3c4ccc(O)cc4CC[C@H]3[C@@H]1CC[C@@H]2O | inactive | inactive | inactive
CNCCC=C1c2ccccc2CCc2ccccc21 | inactive |  | 
CC(=O)O[C@H]1C[C@@H]2CC[C@@H]3[C@H](CC[C@@]4(C)[C@H]3C[C@H]([N+]3(C)CCCCC3)[C@@H]4OC(C)=O)[C@@]2(C)C[C@@H]1[N+]1(C)CCCCC1 | inactive | inactive | inactive
CNCCC(Oc1ccccc1C)c1ccccc1 (stereo unspecified) | inactive |  | inactive
C[n+]1c2cc(N)ccc2cc2ccc(N)cc21 (tested in a mixture with another compound) |  | inactive | inactive
CC(=O)Oc1ccc2c(c1)CC[C@@H]1[C@@H]2CC[C@]2(C)[C@@H](O)CC[C@@H]12 |  | inactive | inactive
CC1(C)OC[C@@H](COC(=O)CCc2ccc(OC[C@@H](O)CNCCNC(=O)N3CCOCC3)cc2)O1 |  | inactive | inactive
Cc1cc(O)c(C(C)C)cc1Cl |  | inactive | inactive
CCOC(=O)[C@H](CCc1ccccc1)N[C@@H](C)C(=O)N1Cc2ccccc2C[C@H]1C(=O)O |  | inactive | inactive
O=C1OC2(c3ccc(O)cc3Oc3cc(O)ccc32)c2ccccc21 |  | inactive | inactive
CCCCCC=CCC=CCCCCCCCC(=O)OCC |  | inactive | inactive
CC(=O)c1ccc2c(c1)N(CCCN1CCC(CCO)CC1)c1ccccc1S2 |  | inactive | inactive
O=C1OC(c2ccc(O)cc2)(c2ccc(O)cc2)c2ccccc21 |  | inactive | inactive
CCCCC1=NC2(CCCC2)C(=O)N1Cc1ccc(-c2ccccc2-c2nn[nH]n2)cc1 |  | inactive | inactive
CC(C)N=C(N)/N=C(\N)Nc1ccc(Cl)cc1 |  | inactive | inactive
O=C(CCCN1CCC(O)(c2ccc(Br)cc2)CC1)c1ccc(F)cc1 |  | inactive | inactive
CC1(C)O[C@@H]2[C@@H](CO[C@@]3(COS(N)(=O)=O)OC(C)(C)O[C@@H]23)O1 |  | inactive | inactive
COc1cc(NS(C)(=O)=O)ccc1Nc1c2ccccc2nc2ccccc12 |  | inactive and 25.5 µM (active) | 
CCOc1ccc(NC(=O)CC(C)O)cc1 (stereo unspecified) |  | inactive | 
COc1ccc(OC)c(C(O)CNC(=O)CN)c1 (stereo unspecified) |  | inactive | 
CCOC(=O)/C=C(C)/C=C/C=C(C)/C=C/c1c(C)cc(OC)c(C)c1C |  | inactive | 
CC(C)NC[C@@H](O)COc1cccc2ccccc12 |  | inactive | 
Oc1c(I)cc(Cl)c2cccnc12 |  | inactive | 
COc1ccc(CCN2CCC(Nc3nc4ccccc4n3Cc3ccc(F)cc3)CC2)cc1 |  | inactive | inactive
CCOC(=O)c1cccc(N)c1 |  | inactive | inactive
CC(=O)Oc1ccc(C(=C2CCCCC2)c2ccc(OC(C)=O)cc2)cc1 |  | inactive | 
CCN(CC)C(=O)N1CCN(C)CC1 |  | inactive | inactive

Compound | outcome [1] | Potency [2] | Potency [3]
COCc1c(C(C)C)nc(C(C)C)c(/C=C/[C@@H](O)C[C@@H](O)CC(=O)O)c1-c1ccc(F)cc1 |  | inactive | 
NC(=O)c1cc[n+](CC2=C(C(=O)[O-])N3C(=O)[C@@H](NC(=O)Cc4cccs4)[C@H]3SC2)cc1 |  | 10.1 µM (active) | 
CCCOC(C(=O)OC1CCN(C)CC1)(c1ccccc1)c1ccccc1 |  | inactive | inactive
N[C@@H](CCC(=O)N[C@@H](CS)C(=O)NCC(=O)O)C(=O)O |  | inactive | 
CC(C)(C(=O)c1cccnc1)c1cccnc1 |  | inactive | 
CC[N+](CC)(CCNC(=O)C(=O)NCC[N+](CC)(CC)Cc1ccccc1Cl)Cc1ccccc1Cl |  | inactive | 
C[C@]12C=CC(=O)C=C1[C@@H](F)C[C@@H]1[C@@H]2[C@@H](O)C[C@@]2(C)[C@H]1CC[C@]2(O)C(=O)CO |  | inactive | 
C[C@]12C=CC(=O)C=C1CC[C@@H]1[C@@H]2[C@@H](O)C[C@@]2(C)[C@H]1CC[C@]2(O)C(=O)CO |  | inactive | inactive
OCc1ccccc1O |  | inactive | inactive
NCCC(O)(P(=O)(O)O)P(=O)(O)O |  | inactive | inactive
CC(=O)N(O)CCCCCNC(=O)CCC(=O)N(O)CCCCCNC(=O)CCC(=O)N(O)CCCCCN |  | inactive | inactive
COc1cc(/C=C/C(=O)O[C@H]2CC[C@]34C[C@]35CC[C@]3(C)[C@@H]([C@H](C)CCC=C(C)C)CC[C@@]3(C)[C@@H]5CC[C@H]4C2(C)C)ccc1O |  | inactive | 
CC(=O)OCC(=O)[C@@]12OC(C)(C)O[C@@H]1C[C@H]1[C@@H]3C[C@H](F)C4=CC(=O)C=C[C@]4(C)[C@@]3(F)[C@@H](O)C[C@@]12C |  | inactive | inactive
C[C@]12CC[C@@H]3c4ccc(O)cc4CC[C@H]3[C@@H]1C[C@@H](O)[C@@H]2O |  | inactive | 
COc1cc(OC)cc(OC)c1 |  | inactive | 
Oc1c(I)cc(I)c2cccnc12 |  | inactive | inactive
CC1(C)O[C@@H]2C[C@H]3[C@@H]4C[C@H](F)C5=CC(=O)CC[C@]5(C)[C@H]4[C@@H](O)C[C@]3(C)[C@]2(C(=O)CO)O1 |  | inactive | inactive
COc1cc2c(cc1OC)[C@@H]1CC(=O)[C@@H](CC(C)C)CN1CC2 |  | inactive | inactive
CN1CCC[C@@H]1c1cccnc1 |  | inactive | inactive
C=C(CC)C(=O)c1ccc(OCC(=O)O)c(Cl)c1Cl |  | inactive | inactive
COc1ccc(C2C(=O)c3ccccc3C2=O)cc1 |  | inactive | inactive
CN(C)/N=N/c1nc[nH]c1C(N)=O |  | inactive | inactive
CCOc1ccc(Cc2nccc3cc(OCC)c(OCC)cc23)cc1OCC |  | inactive | inactive
NCCCC[C@H](N[C@@H](CCc1ccccc1)C(=O)O)C(=O)N1CCC[C@H]1C(=O)O |  | inactive | inactive
COc1cccc(CCc2ccccc2OCC(CN(C)C)OC(=O)CCC(=O)O)c1 (stereo unspecified) |  | inactive | inactive
CN(C(=O)CN(CCO)CC(=O)N(C)C(C)(C)Cc1ccccc1)C(C)(C)Cc1ccccc1 |  | inactive | inactive
